In the library only some 8.1% were active in any assay of this set; here they are far more common.
ELG1 repair inh: ELG1-dependent DNA repair inhibition; HEK293T ELG1-luciferase reporter, luminescence, 16 h; DNA damage induced by 5-fluorouridine; Potency, µM (highest dose often 46.1 µM), for the others: at the highest dose activity change, negative = inhibition, most hits filed as inhibitors; 2.3% of 330,000 active; AID 504467; further: on the % scale 0 is the no-effect control and ±100 the full control effect; nearly all actives have a fitted effect of over 55% in size
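Cells (2,000 per well) received 5-fluorouridine plus test compound or DMSO and were incubated 16 hr at 37 °C, 5% CO2. Luciferase activity was read by luminescence 30 min after ONE-Glo addition; signal suppression marked inhibition of damage-induced ELG1 function.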
KB-3-1 tox: kills parental KB-3-1 adenocarcinoma cells. KB-3-1 viability, CellTiter-Glo ATP luminescence, 72 h. 1.4% of 400,000 active. Potency, µM (series often up to 46.1 µM), usual class: cytotoxic. AID 1347075; further: on the % scale 0 is the no-effect control and ±100 the full control effect; nearly all actives have a fitted effect of over 60% in size
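Parental KB-3-1 adenocarcinoma cells in phenol-red-free DMEM with 10% FBS were pin-treated with compounds at several concentrations, incubated 72 h at 37 °C, and viability read by CellTiter-Glo luminescence; concentration-effect curves were fitted after normalization.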
SW480 rereplic: DNA re-replication induction in SW480 cells; SW480 DNA re-replication, Hoechst DNA content imaging, 48 h; Potency, µM (doses to about 46.1 µM), without a hit: at the highest dose re-replication activation, most hits filed as activators; 1.8% of 340,000 active; AID 624297; further: % of control where 0% means no effect; nearly all actives have a fitted effect of over 55% in size
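Cells (250 per well) received 23 nL compound or DMSO by pin tool and were kept 48 hr at 37 C, 5% CO2. Nuclei were then stained with Hoechst for 40 min and scanned for DNA content.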
MCF10A rereplic: inducers of DNA re-replication in MCF 10A breast cells. MCF 10A DNA re-replication, Hoechst nuclear intensity, 48 h. Potency, µM (doses to about 46.1 µM), inactives show top-dose activity, positive = re-replication, hits mostly activators. 2.9% of 350,000 active. AID 624296; further: % of control where 0% means no effect; nearly all actives have a fitted effect of over 50% in size
KB-V1 cytotox: kills drug-selected multidrug resistant KB-V1 cells. 3.4% of 400,000 active. Potency, µM (titrated, usually from 46.1 µM), actives largely listed as cytotoxic. KB-V1 MDR cells viability, CellTiter-Glo, 72 h; further: on the % scale 0 is the no-effect control and ±100 the full control effect; nearly all actives have a fitted effect of over 60% in size
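Potencies derive from concentration-effect curves fitted to normalized luminescence (CellTiter-Glo) of KB-V1 cells treated for 72 h at 37 degrees C in phenol-red-free DMEM containing 10% FBS.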
* marks the source's active call; other numbers are inactive results. The call rests on the fitted dose curve; in most records, active means well fitted curve in the direction sought with a large enough effect; inconclusive means small, poorly fitted or top-dose-only effect, or another doubt; inactive means no such curve, though single readings can be large; an effect the other way counts as inactive or inconclusive. Potency means the concentration at half of the fitted maximal effect.

How did Cn1nc(C(=O)Nc2ccc(Br)cc2)cc1C(=O)Nc1ccc(Br)cc1 do in these assays?
ELG1 repair inh: -2%; KB-3-1 tox: inactive; SW480 rereplic: 5%; MCF10A rereplic: -2%; KB-V1 cytotox: inconclusive

How did COc1ccc(S(=O)(=O)Nc2ccc3oc4c(c3c2)CCCC4)cc1 do in these assays?
KB-3-1 tox: inactive; KB-V1 cytotox: inconclusive

What do the screens show for `COc1cc(C(=O)Nc2ccc(Cl)c(C(F)(F)F)c2)cc(OC)c1OC`?
ELG1 repair inh: 5.2µM*; KB-3-1 tox: inactive; SW480 rereplic: 1%; MCF10A rereplic: inconclusive; KB-V1 cytotox: inconclusive

What do the screens show for `Cn1c(=O)n(C)c2cc(NS(=O)(=O)c3ccc4c(c3)CCCC4)ccc21`?
ELG1 repair inh: 61%; KB-3-1 tox: 18µM*; SW480 rereplic: 18%; MCF10A rereplic: 23µM*; KB-V1 cytotox: 9.2µM*

How did CC(C)CCNC1c2ccccc2C(=O)N1Cc1ccccc1 (stereo not drawn) do in these assays?
ELG1 repair inh: -4%; KB-3-1 tox: inactive; SW480 rereplic: -4%; MCF10A rereplic: -3%; KB-V1 cytotox: inconclusive

What do the screens show for `CCN(C(=O)c1cc2c(=O)[nH]c3ccc(C)cc3c2s1)c1ccc(F)cc1`?
ELG1 repair inh: -8%; KB-3-1 tox: inactive; SW480 rereplic: inconclusive; MCF10A rereplic: 16µM*; KB-V1 cytotox: inactive

What do the screens show for `N=c1c2c(n(Cc3ccc(Cl)c(Cl)c3)c3c1CCC3)CCCC2`?
ELG1 repair inh: 1%; KB-3-1 tox: inactive; SW480 rereplic: 2%; MCF10A rereplic: inconclusive; KB-V1 cytotox: inactive

Results for CCN(C[C@H]1N[C@@](Cc2ccccc2)(C(=O)OC)[C@H]2C(=O)N(C)C(=O)[C@@H]12)S(=O)(=O)c1ccc(C(F)(F)F)cc1 ?
ELG1 repair inh: 23µM*; KB-3-1 tox: inactive; SW480 rereplic: 7%; MCF10A rereplic: inconclusive; KB-V1 cytotox: inactive

Results for CC1(C(=O)Nc2ccc3c(c2)OCCO3)CCN1Cc1ccc(-c2ccccn2)cc1 (stereo not drawn) ?
KB-3-1 tox: inactive; KB-V1 cytotox: inconclusive

How did CC(=O)N(NC(=O)c1ccccc1Cl)C1CC(=O)N(c2ccc(C)cc2)C1=O (stereo not drawn) do in these assays?
ELG1 repair inh: 10%; KB-3-1 tox: inactive; SW480 rereplic: 18%; MCF10A rereplic: 16µM*; KB-V1 cytotox: inactive

What do the screens show for `Cc1ccc2[nH]c(CSc3nnc(NC(=O)c4ccc(Cl)cc4)s3)cc(=O)c2c1`?
KB-3-1 tox: inactive; KB-V1 cytotox: inconclusive

What do the screens show for `O=C(CSc1ccc(-c2ccncc2)nn1)N1CCN(c2ccccc2)CC1`?
ELG1 repair inh: -21%; KB-3-1 tox: inactive; SW480 rereplic: 1%; MCF10A rereplic: -2%; KB-V1 cytotox: 15µM*

Results for Cc1c(NC(=O)c2ccc3c(c2)C(=O)N(CC2CCCO2)C3=O)cccc1C(=O)O (stereo not drawn) ?
ELG1 repair inh: inconclusive; KB-3-1 tox: inactive; SW480 rereplic: 4.1µM*; MCF10A rereplic: -1%; KB-V1 cytotox: inactive

How did Cn1c(Sc2ccc(Cl)cc2)c(C=O)c2ccccc21 do in these assays?
ELG1 repair inh: 7.3µM*; KB-3-1 tox: inconclusive; SW480 rereplic: inconclusive; MCF10A rereplic: inconclusive; KB-V1 cytotox: inconclusive

Results for COc1ccc(N2CCCC2)c(NC(=O)c2ccc([N+](=O)[O-])o2)c1 ?
ELG1 repair inh: 5%; KB-3-1 tox: inconclusive; SW480 rereplic: inconclusive; MCF10A rereplic: inconclusive; KB-V1 cytotox: inconclusive

What do the screens show for `COc1ccc(CN2CCN(C(=O)c3ccccc3F)CC2)c(OC)c1OC`?
KB-3-1 tox: inactive; SW480 rereplic: -11%; MCF10A rereplic: 0%; KB-V1 cytotox: inactive

What do the screens show for `CSc1ccc(/C=C(\NC(=O)c2ccc(C)cc2)C(=O)Nc2cccc(C)c2)cc1`?
ELG1 repair inh: inconclusive; KB-3-1 tox: inactive; SW480 rereplic: -1%; MCF10A rereplic: -3%; KB-V1 cytotox: inconclusive

Compound activity: PubChem BioAssay, National Center for Advancing Translational Sciences (NCATS)
